Assay outcomes: PubChem, National Center for Advancing Translational Sciences (NCATS)
In the library only some 2.4% were active in any assay of this set; here they are far more common.
D2 ag-1: agonists of human D2 dopamine receptor. HEK293 T-REx D2 cells, calcium flux agonist mode. activation, % at 2 µM. hit rate 0.53% among 340,000;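 active = activation over 3 SD above normal in the single-dose calcium agonist read, cut at about 30% in these data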; also: 0% is about no effect
Target sequence (P14416 whole entry, looked up): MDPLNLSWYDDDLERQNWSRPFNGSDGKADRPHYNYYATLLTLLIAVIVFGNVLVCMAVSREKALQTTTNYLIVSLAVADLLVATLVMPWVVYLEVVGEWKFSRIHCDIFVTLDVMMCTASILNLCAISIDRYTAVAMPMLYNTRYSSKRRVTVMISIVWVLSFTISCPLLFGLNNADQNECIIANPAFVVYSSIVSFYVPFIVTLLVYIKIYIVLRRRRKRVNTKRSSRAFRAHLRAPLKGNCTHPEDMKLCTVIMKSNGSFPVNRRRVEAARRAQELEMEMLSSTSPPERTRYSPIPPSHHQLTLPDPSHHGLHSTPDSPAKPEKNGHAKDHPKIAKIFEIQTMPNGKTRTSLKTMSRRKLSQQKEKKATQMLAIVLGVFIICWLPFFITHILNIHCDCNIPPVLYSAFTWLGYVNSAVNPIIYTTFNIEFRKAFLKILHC
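Tetracycline-induced HEK293 Trex cells with D2 receptor force-coupled to calcium signaling, plated overnight at 30 C and loaded with no-wash calcium dye. Calcium flux read kinetically for 180 s after compound addition; responses flag agonists.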
D2 antagonist: antagonizes the human D2 dopamine receptor. HEK293 TREx D2 cells, calcium flux, dopamine EC80. inhibition, % at 10 µM. hit rate 2% among 340,000. AID 485344; in the data active = inhibition above about 30%; inactive = below that, where a call was filed; also: 0% is about no effect
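In this primary screen, negative modulation is detected by tracking calcium flux after an EC80 dopamine challenge in inducible HEK293 T-REx D2 cells preexposed to test compound for 180 s.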
D2 PAM-1: positively modulates the human D2 dopamine receptor allosterically; HEK293 T-REx D2, calcium flux, EC20 dopamine potentiation; potentiation, % at 10 µM; hit rate 0.34% among 340,000; AID 485347;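 active = potentiation over 3 SD above the plate norm, cut at about 30% in these data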; also: 0% is about no effect
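Tetracycline-induced HEK293 T-REx cells force-coupled to calcium signalling expressed D2; compounds were pin-added after a 10 s baseline, read kinetically 180 s, then an EC20 dopamine challenge followed with a further 180 s calcium read.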
D2 ag-2: activates the human D2 dopamine receptor; P14416; DiscoveRx PathHunter D2 beta-arrestin, luminescence, 90 min; 100% = 57 uM dopamine signal; activation, % (concentration not given with the values); hit rate 0.084% among 360,000; in the data active = activation above about 40%
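DiscoveRx PathHunter D2 beta-arrestin cells (2,100/well) attached overnight, then compound-stimulated 90 min at 37 C in HBSS/10 mM HEPES/0.1% Tween-20 buffer; beta-galactosidase complementation read by luminescence after 1 h at ambient temperature. Dopamine 57 uM final (EC100) as control.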
D2 PAM-2: potentiates the human D2 dopamine receptor allosterically. DiscoveRx D2 beta-arrestin cells, luminescence, 90 min; 100% = 57 uM dopamine signal. hit rate 0.23% among 360,000. P14416. potentiation, % (test concentration not listed); in the data active = potentiation above about 50%
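PathHunter D2 cells, attached overnight at 37 deg C, received compound in DMSO plus dopamine at EC20 (50 nM final) for 90 min at 37 deg C. Beta-arrestin recruitment was read as luminescence after 1 h with detection reagent at ambient temperature.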
* marks the source's active call; other numbers are inactive results; ? = inconclusive; . = not tested or not shown.

SMILES	D2 ag-1	D2 antagonist	D2 PAM-1	D2 ag-2	D2 PAM-2
CCS(=O)(=O)c1ccc2oc(Nc3ccc(OC)cc3)nc2c1	-1	34*	-3	-4	4
CC(C)N(Cc1nc(-c2ccccc2)no1)C(=O)c1ccc2c(c1)OCO2	-3	31*	4	1	-8
Clc1ccccc1CSc1nc2ccncc2[nH]1	-1	32*	-2	1	-1
CCCn1c(SCC(=O)c2ccc3c(c2)OCCO3)nc2c1c(=O)n(C)c(=O)n2C	1	31*	21	0	2
O=C(c1cccc(Br)c1)N1CCN(c2ccc(N3CCOCC3)nn2)CC1	0	33*	-15	-3	-8
COc1ccc(-c2ccc3c(c2)S(=O)(=O)c2cccc(C(=O)N4CCN(C5CCCCC5)CC4)c2C3=O)cc1OC	.	.	.	?	118*
CCCc1cc(=O)[nH]c2nnc(SCC)n12	1	.	-5	.	.
CCN(CC)S(=O)(=O)c1cccc(NC(=O)COC(=O)C2=COCCO2)c1	0	30*	-4	0	-10
O=C(C1CC(=O)N(c2ccc(F)cc2)C1)N1CCC(c2nc3ccccc3[nH]2)CC1 (configuration not stated)	0	-13	-20	1	-10
CC1CCCN(CCCNC(=O)c2cn(C)c3ccc(S(=O)(=O)N(C)C4CCCCC4)cc3c2=O)C1 (configuration not stated)	0	37*	-14	-1	-17
COc1ccc(C(=O)C(CCCCC(CN(C)C)C(=O)c2ccc(OC)cc2)CN(C)C)cc1 (configuration not stated)	.	.	.	-1	-35
CCCn1c(N)c(Sc2ccccc2)c(=O)n(CCC)c1=O	0	49*	-8	-1	1
COc1cccc(CN2C(=O)c3ccccc3Sc3ccc(C(=O)NCc4ccccc4)cc32)c1	1	.	4	.	.
CCCN(CCC)C(=O)Cn1c(=O)n(Cc2ccc(C(=O)NCCc3ccc(Cl)cc3)cc2)c(=O)c2ccccc21	1	.	-7	.	.
O=C(Nc1ccccc1)c1ccc2snnc2c1	-1	-4	-4	-5	-2
CC(=O)c1cc2c(cc1NC(=O)c1cnn(-c3ccc(C)cc3)c1-n1cccc1)OCO2	1	.	0	.	.
CC1(c2ccc(OC(F)F)cc2)NC(=O)N(CC(=O)Nc2ccc(F)cc2)C1=O (configuration not stated)	19	-4	7	-1	0
COc1ccc(/C=N/Nc2nnc(C)n2N)cc1OC	0	-1	10	?	57*
COc1ccc(OC)c(NC(=O)CSc2nncc(=O)n2N)c1	1	36*	-15	-4	-9
CCOc1ccccc1N(CC(=O)NCCSc1ccccc1)S(=O)(=O)c1ccccc1	1	.	6	.	.
COc1ccc(C(=O)c2oc3ccccc3c2NC(=O)c2nc(SC)ncc2Cl)cc1Cl	1	.	1	.	.
Cc1ccc(CSc2nnc(CS(=O)Cc3ccc(Cl)cc3Cl)n2C)cc1 (configuration not stated)	0	-9	5	0	7
CCc1c(C)sc2nc(C(C)C)nc(SCC(=O)N3CCc4ccccc4C3)c12	0	44*	-2	-1	-2
COc1ccc(NC(=O)NCCN2CCN(c3cccc(Cl)c3)CC2)cc1	0	36*	15	2	-10
CC(C)(C)N(Cc1ccccc1)C(=O)CSc1nnc(CNc2ccc(F)cc2)o1	0	32*	11	-3	-4
SMILES	D2 ag-1	D2 antagonist	D2 PAM-1	D2 ag-2	D2 PAM-2
COc1ccc(CNC(=O)CCC2N=C3c4ccccc4N=C(SCC(=O)NCCc4ccc(OC)c(OC)c4)N3C2=O)cc1 (configuration not stated)	-1	.	8	.	.
COc1ccc(C(C(=O)NCC2CCCO2)N(C(=O)CNC(=O)c2ccco2)c2cc(C)cc(C)c2)cc1OC (configuration not stated)	0	-21	34*	0	-6
CCCCc1ccc(NC(=S)N2CCN(c3ccccn3)CC2)cc1	1	-6	11	9	-10
Cc1ccc(S(=O)(=O)N2CCCc3cc(NS(=O)(=O)c4cc(F)ccc4F)ccc32)cc1	-2	.	11	.	.
O=CC1=C(N2CCOCC2)/C(=C\c2ccccc2)CC1	0	7	33*	-3	-3
Clc1cccc2c1Sc1ccccc1CC2N1CCNCC1 (configuration not stated)	2	66*	-17	-2	-17
Cc1ccc(S(=O)(=O)N(C)C)cc1NC(=O)CCCNC(=O)c1ccc(Cl)cc1	-1	41*	-43	-2	-20
COc1ccc(CCNC(=O)CSc2nc3ccccc3nc2Cc2ccc(Cl)cc2)cc1OC	-1	.	.	.	.
